According to publication PMC7862700, “An all-to-all approach to the identification of sequence-specific readers for epigenetic DNA modifications on cytosine”:

Legend:
Assay in all cases: DAPPL (digital affinity profiling via proximity ligation, sequencing); 10 mM Tris-HCl pH 7.5, 50 mM NaCl, 1 mM DTT, 4% glycerol, room temperature, 30 min; GST-TFs on glutathione beads, 16-mer random dsDNA library, 0.1% formaldehyde crosslink after washing; high values mean tight binding
Conditions in all cases: protein: recombinant; tags: N-terminal GST; dsDNA, one strand shown
[1] = molecular target: T1, FLI1 (Homo sapiens, UniProt Q01543 1-452)
T1 sequence: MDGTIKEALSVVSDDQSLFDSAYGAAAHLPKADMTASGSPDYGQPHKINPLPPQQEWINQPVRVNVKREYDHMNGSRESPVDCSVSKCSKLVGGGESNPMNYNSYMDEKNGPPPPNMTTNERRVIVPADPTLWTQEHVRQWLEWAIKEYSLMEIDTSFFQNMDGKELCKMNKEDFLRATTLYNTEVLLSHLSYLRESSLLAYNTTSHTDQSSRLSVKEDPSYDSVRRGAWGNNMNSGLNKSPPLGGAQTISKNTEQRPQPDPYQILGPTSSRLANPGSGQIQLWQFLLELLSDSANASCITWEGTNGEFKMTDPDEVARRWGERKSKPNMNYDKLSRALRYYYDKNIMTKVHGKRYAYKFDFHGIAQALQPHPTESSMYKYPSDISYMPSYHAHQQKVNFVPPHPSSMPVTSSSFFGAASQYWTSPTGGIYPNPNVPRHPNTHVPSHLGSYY
How it was run: (§1)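 Pools were built from human transcription factors expressed in yeast as GST fusions, captured on glutathione beads and DNA-barcoded, along with a tag-only sample. Incubation with 200 nmole of a 16-mer random double-stranded DNA library lasted 30 min at room temperature in Tris/NaCl/DTT/glycerol buffer, and was followed by washing, 0.1% formaldehyde crosslinking, proximity ligation, PCR amplification and Illumina NextSeq500 sequencing. Binding signal is the quotient of each hexamer's read frequency for a factor and its frequency for the tag-only sample.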

[2] = molecular target: T2, ELK1 (Homo sapiens, UniProt P19419 1-428)
T2 sequence: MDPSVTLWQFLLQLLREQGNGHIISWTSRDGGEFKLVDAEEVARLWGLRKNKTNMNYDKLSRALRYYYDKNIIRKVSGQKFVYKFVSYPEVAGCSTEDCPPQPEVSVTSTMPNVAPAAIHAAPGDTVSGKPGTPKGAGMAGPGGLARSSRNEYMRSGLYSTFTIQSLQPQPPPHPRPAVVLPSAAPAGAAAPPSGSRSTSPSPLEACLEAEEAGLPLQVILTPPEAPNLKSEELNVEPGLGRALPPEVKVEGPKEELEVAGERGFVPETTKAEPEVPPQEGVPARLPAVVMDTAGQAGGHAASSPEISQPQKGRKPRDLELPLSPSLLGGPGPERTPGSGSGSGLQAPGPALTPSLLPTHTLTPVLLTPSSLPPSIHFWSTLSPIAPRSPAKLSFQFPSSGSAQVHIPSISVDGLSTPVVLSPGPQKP
How it was run: as §1

[3] = molecular target: T3, ERG (Homo sapiens, UniProt P11308 1-479)
T3 sequence: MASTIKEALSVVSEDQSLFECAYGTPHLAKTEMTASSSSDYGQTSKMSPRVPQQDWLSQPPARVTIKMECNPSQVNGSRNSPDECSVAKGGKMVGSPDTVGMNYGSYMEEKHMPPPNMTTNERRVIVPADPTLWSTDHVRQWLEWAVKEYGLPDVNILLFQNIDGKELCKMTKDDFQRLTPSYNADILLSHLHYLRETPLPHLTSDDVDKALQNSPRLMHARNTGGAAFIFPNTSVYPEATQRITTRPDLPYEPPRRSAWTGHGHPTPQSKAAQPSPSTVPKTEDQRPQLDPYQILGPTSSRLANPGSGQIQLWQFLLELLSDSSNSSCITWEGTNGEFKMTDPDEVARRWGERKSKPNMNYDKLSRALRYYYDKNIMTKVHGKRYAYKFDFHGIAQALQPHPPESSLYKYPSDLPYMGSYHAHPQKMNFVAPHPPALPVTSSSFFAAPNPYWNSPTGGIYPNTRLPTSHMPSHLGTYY
How it was run: as §1

[4] = molecular target: ELF1 (Homo sapiens, UniProt P32519 1-619)
How it was run: as §1

[5] = molecular target: T4, EHF (Homo sapiens, UniProt Q9NZC4 1-300)
T4 sequence: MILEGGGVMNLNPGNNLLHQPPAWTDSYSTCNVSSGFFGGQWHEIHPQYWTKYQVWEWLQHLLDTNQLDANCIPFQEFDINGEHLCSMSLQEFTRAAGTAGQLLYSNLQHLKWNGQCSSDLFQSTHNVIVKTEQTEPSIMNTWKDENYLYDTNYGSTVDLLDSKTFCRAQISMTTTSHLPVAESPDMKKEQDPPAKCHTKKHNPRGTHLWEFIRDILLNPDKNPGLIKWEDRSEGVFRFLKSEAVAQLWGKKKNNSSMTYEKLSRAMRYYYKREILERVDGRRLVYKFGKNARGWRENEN
How it was run: as §1

[6] = molecular target: SPIB (Homo sapiens, UniProt Q01892 1-262)
How it was run: as §1

[7] = molecular target: T5, ELK3 (Homo sapiens, UniProt P41970 1-407)
T5 sequence: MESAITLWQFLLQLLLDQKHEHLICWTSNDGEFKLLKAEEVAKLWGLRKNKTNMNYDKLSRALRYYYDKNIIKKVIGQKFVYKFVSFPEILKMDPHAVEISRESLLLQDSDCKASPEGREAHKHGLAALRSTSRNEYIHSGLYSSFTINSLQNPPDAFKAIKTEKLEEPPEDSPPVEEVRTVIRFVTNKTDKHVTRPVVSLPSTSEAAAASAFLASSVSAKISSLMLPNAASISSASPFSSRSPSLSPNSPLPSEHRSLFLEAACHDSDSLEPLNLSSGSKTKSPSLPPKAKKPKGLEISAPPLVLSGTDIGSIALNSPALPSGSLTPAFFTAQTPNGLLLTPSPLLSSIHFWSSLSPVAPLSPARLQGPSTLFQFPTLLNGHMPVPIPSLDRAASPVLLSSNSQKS
How it was run: as §1

[8] = molecular target: ETV5 (Homo sapiens, UniProt P41161 1-510)
How it was run: as §1

[9] = molecular target: ELF4 (Homo sapiens, UniProt Q99607 1-663)
How it was run: as §1

[10] = molecular target: T6, ELF3 (Homo sapiens, UniProt P78545 1-371)
T6 sequence: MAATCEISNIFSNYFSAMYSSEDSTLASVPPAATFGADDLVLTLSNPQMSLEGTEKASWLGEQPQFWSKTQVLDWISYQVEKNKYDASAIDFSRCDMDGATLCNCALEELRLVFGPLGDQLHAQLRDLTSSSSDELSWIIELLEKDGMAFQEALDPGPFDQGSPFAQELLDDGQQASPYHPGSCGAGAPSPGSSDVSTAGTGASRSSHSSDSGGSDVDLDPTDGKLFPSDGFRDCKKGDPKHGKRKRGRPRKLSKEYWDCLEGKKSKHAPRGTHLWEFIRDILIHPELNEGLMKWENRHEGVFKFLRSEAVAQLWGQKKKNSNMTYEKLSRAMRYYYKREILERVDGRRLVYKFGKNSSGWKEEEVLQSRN
How it was run: as §1

[11] = molecular target: ETV1 (Homo sapiens, UniProt P50549 1-477)
How it was run: as §1

[12] = molecular target: T7, ETS2 (Homo sapiens, UniProt P15036 1-469)
T7 sequence: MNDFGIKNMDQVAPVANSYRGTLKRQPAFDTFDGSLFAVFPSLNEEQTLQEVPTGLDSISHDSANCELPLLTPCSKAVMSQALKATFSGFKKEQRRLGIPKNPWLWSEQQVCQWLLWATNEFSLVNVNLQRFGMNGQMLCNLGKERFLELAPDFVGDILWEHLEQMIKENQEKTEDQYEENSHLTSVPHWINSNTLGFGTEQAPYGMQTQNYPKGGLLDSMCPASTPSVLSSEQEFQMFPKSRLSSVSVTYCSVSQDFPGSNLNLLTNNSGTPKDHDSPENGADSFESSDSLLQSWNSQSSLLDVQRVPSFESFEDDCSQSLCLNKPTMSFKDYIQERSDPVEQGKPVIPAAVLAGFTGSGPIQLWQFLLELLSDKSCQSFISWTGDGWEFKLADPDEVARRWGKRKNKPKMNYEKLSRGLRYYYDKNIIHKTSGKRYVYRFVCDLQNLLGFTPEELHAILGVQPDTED
How it was run: as §1

[13] = molecular target: T8, ETV3 (Homo sapiens, UniProt P41162-2 1-143)
T8 sequence: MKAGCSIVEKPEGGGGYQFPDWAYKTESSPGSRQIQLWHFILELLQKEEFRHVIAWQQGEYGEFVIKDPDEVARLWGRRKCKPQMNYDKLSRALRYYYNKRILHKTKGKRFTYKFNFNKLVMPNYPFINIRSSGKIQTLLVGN
How it was run: as §1

[14] = molecular target: ETV6 (Homo sapiens, UniProt P41212 1-452)
How it was run: as §1

Sequence of SPIB (Q01892 whole entry): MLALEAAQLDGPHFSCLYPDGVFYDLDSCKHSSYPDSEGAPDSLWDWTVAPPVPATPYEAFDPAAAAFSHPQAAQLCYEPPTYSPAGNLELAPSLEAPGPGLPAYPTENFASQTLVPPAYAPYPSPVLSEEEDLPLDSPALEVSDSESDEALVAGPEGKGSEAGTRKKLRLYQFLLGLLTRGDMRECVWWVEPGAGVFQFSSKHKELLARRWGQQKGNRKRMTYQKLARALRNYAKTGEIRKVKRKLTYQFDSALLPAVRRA
Sequence of ETV6 (P41212 whole entry): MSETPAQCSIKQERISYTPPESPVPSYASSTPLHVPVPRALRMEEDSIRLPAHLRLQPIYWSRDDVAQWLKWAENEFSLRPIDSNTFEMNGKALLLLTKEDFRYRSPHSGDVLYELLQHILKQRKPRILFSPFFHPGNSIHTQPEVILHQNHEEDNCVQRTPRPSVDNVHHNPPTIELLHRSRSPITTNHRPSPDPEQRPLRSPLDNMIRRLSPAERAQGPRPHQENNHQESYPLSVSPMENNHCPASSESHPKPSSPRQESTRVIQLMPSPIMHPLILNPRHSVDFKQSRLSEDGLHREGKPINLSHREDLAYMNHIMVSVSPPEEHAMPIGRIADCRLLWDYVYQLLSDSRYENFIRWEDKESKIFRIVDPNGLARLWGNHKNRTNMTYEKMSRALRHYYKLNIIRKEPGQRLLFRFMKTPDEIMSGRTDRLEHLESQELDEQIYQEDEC
Sequence of ELF4 (Q99607 whole entry): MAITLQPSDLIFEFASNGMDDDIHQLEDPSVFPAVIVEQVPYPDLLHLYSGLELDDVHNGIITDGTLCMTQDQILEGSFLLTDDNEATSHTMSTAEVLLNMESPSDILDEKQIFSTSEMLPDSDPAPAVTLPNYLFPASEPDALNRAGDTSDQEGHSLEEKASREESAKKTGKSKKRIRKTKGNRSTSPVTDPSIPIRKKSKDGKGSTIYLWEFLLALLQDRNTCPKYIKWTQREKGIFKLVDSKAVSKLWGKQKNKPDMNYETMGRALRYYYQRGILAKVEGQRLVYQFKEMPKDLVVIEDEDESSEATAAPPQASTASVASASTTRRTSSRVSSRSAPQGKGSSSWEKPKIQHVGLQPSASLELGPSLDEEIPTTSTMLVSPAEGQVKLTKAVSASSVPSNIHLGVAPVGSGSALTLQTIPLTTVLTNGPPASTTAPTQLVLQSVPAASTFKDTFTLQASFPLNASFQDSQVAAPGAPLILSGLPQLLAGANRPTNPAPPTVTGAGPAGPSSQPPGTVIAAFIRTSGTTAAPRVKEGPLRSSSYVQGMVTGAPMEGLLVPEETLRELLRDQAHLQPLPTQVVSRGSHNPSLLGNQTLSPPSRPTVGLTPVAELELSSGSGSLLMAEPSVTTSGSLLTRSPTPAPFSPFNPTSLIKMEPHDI
Sequence of ETV1 (P50549 whole entry): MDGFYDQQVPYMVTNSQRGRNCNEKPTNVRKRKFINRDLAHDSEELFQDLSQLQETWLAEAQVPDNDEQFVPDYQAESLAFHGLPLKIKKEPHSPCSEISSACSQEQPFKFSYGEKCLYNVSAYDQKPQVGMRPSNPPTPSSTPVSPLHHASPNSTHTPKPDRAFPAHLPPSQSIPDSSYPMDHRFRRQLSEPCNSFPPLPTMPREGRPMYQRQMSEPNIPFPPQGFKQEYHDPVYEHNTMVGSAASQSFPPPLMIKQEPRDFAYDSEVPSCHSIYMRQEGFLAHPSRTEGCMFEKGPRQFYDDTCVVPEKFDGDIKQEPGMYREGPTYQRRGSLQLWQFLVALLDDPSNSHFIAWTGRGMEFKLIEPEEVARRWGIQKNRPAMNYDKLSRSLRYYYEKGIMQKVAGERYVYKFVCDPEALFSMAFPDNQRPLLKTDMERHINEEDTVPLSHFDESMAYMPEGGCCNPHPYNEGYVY
Sequence of ETV5 (P41161 whole entry): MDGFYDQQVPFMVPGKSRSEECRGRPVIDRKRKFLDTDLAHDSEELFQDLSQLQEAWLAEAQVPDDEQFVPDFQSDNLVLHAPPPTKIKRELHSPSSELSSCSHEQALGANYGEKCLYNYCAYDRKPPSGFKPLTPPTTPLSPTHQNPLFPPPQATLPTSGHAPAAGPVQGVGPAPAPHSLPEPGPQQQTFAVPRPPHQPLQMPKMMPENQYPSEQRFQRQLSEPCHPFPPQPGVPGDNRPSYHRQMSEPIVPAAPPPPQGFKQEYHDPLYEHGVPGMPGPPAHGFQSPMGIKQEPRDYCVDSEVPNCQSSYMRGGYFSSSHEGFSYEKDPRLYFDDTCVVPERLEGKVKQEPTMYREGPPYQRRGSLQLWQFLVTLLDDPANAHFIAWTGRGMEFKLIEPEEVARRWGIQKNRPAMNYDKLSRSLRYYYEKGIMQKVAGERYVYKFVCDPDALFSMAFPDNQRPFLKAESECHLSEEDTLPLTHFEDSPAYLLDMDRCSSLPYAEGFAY
Sequence of ELF1 (P32519 whole entry): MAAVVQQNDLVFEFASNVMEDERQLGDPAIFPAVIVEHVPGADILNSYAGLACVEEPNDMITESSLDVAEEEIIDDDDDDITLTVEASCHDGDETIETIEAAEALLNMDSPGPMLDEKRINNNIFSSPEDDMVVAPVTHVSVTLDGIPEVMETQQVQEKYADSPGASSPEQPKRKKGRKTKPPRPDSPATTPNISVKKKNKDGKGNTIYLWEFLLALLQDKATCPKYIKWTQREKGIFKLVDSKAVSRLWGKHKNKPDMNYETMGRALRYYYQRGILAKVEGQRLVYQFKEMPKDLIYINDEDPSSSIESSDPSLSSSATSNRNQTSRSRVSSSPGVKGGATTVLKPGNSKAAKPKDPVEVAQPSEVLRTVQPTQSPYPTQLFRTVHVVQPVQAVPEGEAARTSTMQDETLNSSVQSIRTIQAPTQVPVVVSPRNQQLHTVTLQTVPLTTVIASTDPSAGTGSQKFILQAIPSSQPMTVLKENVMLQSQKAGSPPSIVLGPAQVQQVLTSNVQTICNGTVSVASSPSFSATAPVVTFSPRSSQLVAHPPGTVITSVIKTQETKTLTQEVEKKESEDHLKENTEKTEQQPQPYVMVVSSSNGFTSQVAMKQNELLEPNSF

TGCCGG was tested, and the binding signal [1] was 1.11 fold enrichment (6-mer frequency, TF over GST control), the binding signal [2] was 1.09 fold enrichment (6-mer frequency, TF over GST control) and the binding signal [3] was 1.13 fold enrichment (6-mer frequency, TF over GST control). The binding signal [4] was 1.02 fold enrichment (6-mer frequency, TF over GST control), the binding signal [5] was 1.03 fold enrichment (6-mer frequency, TF over GST control) and the binding signal [6] was 1.02 fold enrichment (6-mer frequency, TF over GST control). For the same sequence, the binding signal [7] was 1.02 fold enrichment (6-mer frequency, TF over GST control), the binding signal [8] was 1.04 fold enrichment (6-mer frequency, TF over GST control) and the binding signal [9] was 1.04 fold enrichment (6-mer frequency, TF over GST control). The binding signal [10] was 1.11 fold enrichment (6-mer frequency, TF over GST control), the binding signal [11] was 1.11 fold enrichment (6-mer frequency, TF over GST control) and the binding signal [12] was 1 fold enrichment (6-mer frequency, TF over GST control). The binding signal [13] was 1.21 fold enrichment (6-mer frequency, TF over GST control) and the binding signal [14] was 1.13 fold enrichment (6-mer frequency, TF over GST control).
